# Laboratory results as given in PMC4336329 (PLoS ONE, 2015).
# Screen size: about 310,000 compounds; about 14,000 (4.5%) showed an effect of 50% or more. Effects have a minus sign here. The sample as a whole holds a higher share of strong results than the screen did.
# Biological target: human ether-à-go-go-related gene (hERG) potassium channel (human, UniProt Q12809)
# Assay: primary screen, population patch clamp on CHO cells stably expressing hERG; higher = less effect of the substance
# 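Also: peak tail current of the secondary pulse compared with the same well before compound.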
# Chain of human ether-à-go-go-related gene (hERG) potassium channel (Q12809 whole entry, looked up): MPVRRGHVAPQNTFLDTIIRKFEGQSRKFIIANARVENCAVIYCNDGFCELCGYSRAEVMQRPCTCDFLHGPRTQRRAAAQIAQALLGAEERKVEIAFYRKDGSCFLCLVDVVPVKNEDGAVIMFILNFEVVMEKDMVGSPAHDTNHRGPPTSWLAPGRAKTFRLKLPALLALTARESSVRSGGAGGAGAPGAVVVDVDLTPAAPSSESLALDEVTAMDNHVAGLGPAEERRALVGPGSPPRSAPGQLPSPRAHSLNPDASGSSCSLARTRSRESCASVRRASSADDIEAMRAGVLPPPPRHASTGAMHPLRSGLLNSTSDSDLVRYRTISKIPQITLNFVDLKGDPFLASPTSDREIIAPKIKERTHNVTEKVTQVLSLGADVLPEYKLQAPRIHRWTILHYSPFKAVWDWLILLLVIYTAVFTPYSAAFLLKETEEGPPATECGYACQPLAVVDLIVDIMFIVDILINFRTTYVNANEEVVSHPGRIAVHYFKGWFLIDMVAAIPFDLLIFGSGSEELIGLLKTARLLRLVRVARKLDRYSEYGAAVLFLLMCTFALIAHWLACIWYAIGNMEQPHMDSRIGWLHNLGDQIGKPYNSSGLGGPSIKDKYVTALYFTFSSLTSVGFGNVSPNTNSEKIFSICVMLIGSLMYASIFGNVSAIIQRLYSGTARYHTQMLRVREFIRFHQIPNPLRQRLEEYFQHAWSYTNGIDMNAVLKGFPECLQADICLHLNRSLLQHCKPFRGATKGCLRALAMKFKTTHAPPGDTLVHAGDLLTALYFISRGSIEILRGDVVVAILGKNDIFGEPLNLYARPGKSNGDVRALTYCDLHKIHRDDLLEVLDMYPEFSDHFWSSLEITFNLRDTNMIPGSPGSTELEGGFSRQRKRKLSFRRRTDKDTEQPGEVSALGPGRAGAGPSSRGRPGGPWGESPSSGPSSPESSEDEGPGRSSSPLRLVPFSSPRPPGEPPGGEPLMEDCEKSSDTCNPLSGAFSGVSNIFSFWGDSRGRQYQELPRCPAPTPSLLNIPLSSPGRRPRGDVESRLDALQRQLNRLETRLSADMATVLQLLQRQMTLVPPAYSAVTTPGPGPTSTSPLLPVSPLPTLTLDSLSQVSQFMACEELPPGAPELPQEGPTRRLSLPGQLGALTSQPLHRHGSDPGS
row,Compound,"hERG current change (%, negative = inhibition) at 10uM [%]"
1,Cc1[nH]nc2c1C1(CCOCC1)C(C#N)=C(N)O2,-56.7
2,O=C(Cn1cnc2c(cnn2-c2ccccc2Cl)c1=O)N1CCc2ccccc21,-0.441
3,CCCc1cc(N2CCCC(C(=O)NCc3ccc4c(c3)OCO4)C2)n2ncnc2n1 (centres unmarked),-78.4
4,COc1ccc(C(=O)C2CCCN(C3Cc4ccccc4C3)C2)cc1OC (centres unmarked),-76.6
5,Cc1ccc(/C=C2\C(=N)N3N=C(CC(=O)N4CCOCC4)SC3=NC2=O)o1,12.2
6,CCCn1ncc(CN2CCC(n3nccc3NC(=O)c3ccccc3Cl)CC2)c1C,-75.8
7,O=C(O)CCC1=C2c3ccccc3CCN2C(=O)CC1,9.77
8,Cc1cccc(NC(=O)NCC2CC2)c1,4.74
9,CCOC(=O)N1CCC(N2CCCC(C(=O)c3cccc(OC)c3)C2)CC1 (centres unmarked),-64.8
10,O=C(c1ccccc1F)N1CCN(c2ncccn2)CC1,3.24
11,O=C(CCCn1c(SCc2cc(=O)n3ccccc3n2)nc2ccccc2c1=O)NCC1CCCO1 (centres unmarked),-1.72
12,Cc1ccc(C2=NN(CCC(=O)NCCC(C)C)C(=O)CC2)cc1,-24.5
13,Cc1ccc(S(=O)(=O)N/N=C\c2ccc3c(c2)OCO3)cc1C,-11.8
14,COCCNC(=O)c1cc2ncc(Br)cn2n1,5.41
15,Cc1cc(C(=O)OCC(=O)NC2CCS(=O)(=O)C2)c(C)n1-c1ccccc1 (centres unmarked),-6.8
16,COc1ccc(CNc2cccc(C)n2)c(O)c1,-3.24
17,C/C(CC(=O)Nc1cccc2c1CCCC2)=N\NC(=O)c1cccc2ccccc12,-7.31
18,O=C(c1cn(Cc2ccccc2)nc1-c1cccnc1)N1CCN(Cc2ccccc2)CC1,-33.5
19,Cc1ccccc1-c1noc(-c2ccc(Cl)cc2)n1,25.1
20,C=CCc1ccc(OCCCCN2CCC(C)CC2)c(OC)c1,-69.6

row,Compound,"hERG current change (%, negative = inhibition) at 10uM [%]"
1,O=C(Nc1ccc(S(=O)(=O)N2CCCC2)cc1)C1CCCN1C(=O)c1cccs1 (centres unmarked),0.837
2,CC(C)(C)Nc1c2ccccc2nc2ccccc12,-68.2
3,COc1ccc(C(CNC(=O)c2cccc(S(=O)(=O)N3CCCC3)c2)N2CCCC2)cc1 (centres unmarked),-22.9
4,OCCCc1nc2ccccc2n1CCCCOc1ccccc1,-57.2
5,Cc1nnc(-c2cccc(C(F)(F)F)c2)nc1N1CCOCC1,-74.1
6,O=C(O)Cc1ccc(C(=O)c2cccs2)s1,11.8
7,Cc1ccn2cc(-c3cccc(NC(=O)c4cccs4)c3)nc2c1,-48.7
8,CCCCC1CC(C)(C(=O)CSc2nc3ccccc3s2)OC1=O (centres unmarked),-0.178
9,O=C(Nc1ccc(Br)cc1)C1CCCC1,9.31
10,COC(=O)c1ccc2c(=O)n(CC3CCCO3)c(SCC(=O)Nc3ccccc3OC)nc2c1 (centres unmarked),-4.41
11,COc1ccc(/C=C2\SC(=S)N(Cc3cccnc3)C2=O)cc1C,-3.04
12,Cc1sc2nc(C3CCCCC3)nc(SCC(=O)N3CC(=O)Nc4ccccc43)c2c1C,52.8
13,O=C(N/N=C/C=C/c1ccccc1)C1CC1(c1ccccc1)c1ccccc1 (centres unmarked),-1.54
14,Cn1c(=O)cc(OCC(=O)N2CCCc3ccccc32)c2ccccc21,-3.03
15,COc1ccc2nc(NS(=O)(=O)c3ccc(NC(C)=O)cc3)sc2c1,14
16,COc1ccc(N(C(=O)c2snc(C(N)=O)c2N)C(C(=O)NC2CCCC2)c2cc(OC)ccc2OC)c(OC)c1 (centres unmarked),20.9
17,CCN(CC(=O)Nc1ccc(N2CCOCC2)cc1)C(=O)Cc1ccccc1,3.76
18,Cc1ccc(S(=O)(=O)NCCC(=O)Nc2ccc(C)c(Cl)c2)cc1C,-1.46
19,CC(C)c1ccc2oc(=O)cc(CN3CCN(c4ccc(F)cc4)CC3)c2c1,-2.26
20,CCC(=O)N1CCN(c2ccccc2NC(=O)COc2ccccc2Cl)CC1,-42.2

row,Compound,"hERG current change (%, negative = inhibition) at 10uM [%]"
1,O=C(NCc1cccnc1)Nc1cccc(Cl)c1,15
2,CCc1ccc(OCCOCCN2CCN(C)CC2)cc1.O=C(O)C(=O)O,4.8
3,CCc1nnc(NC(=O)CN2CCN(C(=O)c3ccccc3)CC2)s1,14.7
4,Fc1ccc(CN2CCCN(Cc3nc(-c4ccc5c(c4)OCO5)no3)CC2)cc1,-62.2
5,COc1cc(OC)cc(-c2sc3ccc(OC)cc3c2C#CCCO)c1,10.5
6,O=C(Nc1ccc(S(=O)(=O)N2CCCCC2)cc1)C1CCN(C(=O)c2ccc(F)cc2)CC1,-33.7
7,COc1ccc2c(c1)c(=O)oc1cc(O)ccc12,3.99
8,COc1cccc(C(=O)CN2CCN(S(=O)(=O)c3cccc([N+](=O)[O-])c3)CC2)c1,-9.29
9,O=C(O)/C=C1\NC(=O)c2ccccc21,17
10,Cc1ccc(S(=O)(=O)N2CCCCC2)cc1NC(=O)Cn1ccc(C(F)(F)F)n1,-8.63
11,O=C(CSc1nc2cc(Cl)ccc2s1)NCc1ccc2c(c1)OCO2,0.137
12,O=C(NC(=S)NCc1ccc(-c2nc3ccccc3s2)cc1)c1ccco1,34
13,CCOC(=O)C1(CC2CC2)CCN(Cc2ccc3cccc(F)c3n2)CC1,-48.3
14,O=C(Nc1ccc(N2CCOCC2)cc1)c1cccc(S(=O)(=O)N2CCCC2)c1,1.96
15,O=C(COC(=O)c1ccccn1)Nc1ncc(C(F)(F)F)cc1Cl,-11.7
16,O=C(c1ccco1)N1CCN(C(=O)C2CC(=O)N(c3ccccc3)C2)CC1 (centres unmarked),-41.3
17,O=C(COc1ccc(Cl)cc1)N1CCN(C2CCCC2)CC1.O=C(O)C(=O)O,-83.2
18,COC(=O)c1ccc(NC(=O)Cn2cnc3c(nnn3-c3cccc(OC)c3)c2=O)cc1,3.08
19,CC(C)(C)c1ccccc1OCCOCCN1CCCCCC1.O=C(O)C(=O)O,-39.1
